Where “and” joins values, the source holds several entries; their conditions need not be identical. Equal values may be shown once. Records with an inconclusive call do not appear. The source holds several records for some structures; these can differ, active in one and inactive in another. Calls of active or inactive are those of the source. Rule for the calls, unless noted: active = hit-call score of the fitted dose curve at least 0.9, where 1 is the maximum; inactive = score below 0.9.
What was measured:
[1] = biological target: Oxysterols receptor LXR-alpha (Homo sapiens) (UniProt Q13133); test: ATG_LXRa_TRANS: Attagene TRANS-FACTORIAL HepG2 Assay for human Liver X Receptor alpha (LXRa) (AID 2282980; active = hit-call score of the fitted dose curve at least 0.9, where 1 is the maximum); settings: HepG2 Attagene TRANS reporter, LXRa transactivation
Outline: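 Transient HepG2 transfectants, 24 h dosing, RT-PCR/CE mRNA reporter quantitation; gain-of-signal vs DMSO.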

[2] = biological target: Oxysterols receptor LXR-beta (Homo sapiens) (UniProt P55055); test: ATG_LXRb_TRANS: Attagene TRANS-FACTORIAL HepG2 Assay for human Liver X Receptor beta (LXRb) (AID 2282981; active = hit-call score of the fitted dose curve at least 0.9, where 1 is the maximum); settings: HepG2 Attagene TRANS GAL4-LXRb reporter, mRNA
Outline: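 Measures induction of a Gal4-driven reporter transcript in HepG2 cells expressing an exogenous LXRb-Gal4 fusion. Cells are exposed to compound for 24 h before RNA isolation and RT-PCR with capillary electrophoresis detection.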

[3] = biological target: Hepatocyte nuclear factor 4-alpha (Homo sapiens) (UniProt P41235); test: ATG_HNF4a_TRANS: Attagene TRANS-FACTORIAL HepG2 Assay for human Hepatocyte Nuclear Factor 4 alpha (HNF4a) (AID 2282982; active = hit-call score of the fitted dose curve at least 0.9, where 1 is the maximum); settings: HepG2 HNF4a transactivation reporter, mRNA readout
Outline: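 In this trans-factorial format, a chimeric HNF4a-GAL4 fusion drives a GAL4-UAS reporter in transfected HepG2 liver cells. After 24 h treatment, reporter mRNA induction is measured by RT-PCR with capillary electrophoresis, relative to DMSO.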

[4] = ATG_M_32_TRANS: Attagene TRANS-FACTORIAL HepG2 Assay for M32 Transcription Factor (Internal Marker) (AID 2282984; active = hit-call score of the fitted dose curve at least 0.9, where 1 is the maximum); settings: HepG2 Attagene TRANS M32 internal marker reporter
Outline: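 After 24 h dosing of transfected HepG2 cells, total RNA was reverse-transcribed, reporter sequences PCR-amplified, 6-FAM labelled by primer extension and HpaI-digested before capillary electrophoresis. Signal increase over DMSO was fitted.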

[5] = biological target: Transcriptional activator Myb (Homo sapiens) (UniProt P10242); test: ATG_Myb_CIS: Attagene CIS-FACTORIAL HepG2 Assay for human Myeloblastosis (Myb) Proto-Oncogene Transcription Factor (AID 2282986); settings: HepG2 Attagene CIS-FACTORIAL Myb reporter transcription; actives raise or lower the signal
Outline: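 Reporter transcript levels, quantified by fluorescent RT-PCR and capillary electrophoresis, serve as the read-out. Transfected HepG2 cells carrying cis-promoter reporter units are dosed for 24 hours, and curves are fitted bidirectionally against DMSO controls.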

[6] = biological target: Nuclear respiratory factor 1 (Homo sapiens) (UniProt Q16656); test: ATG_NRF1_CIS: Attagene CIS-FACTORIAL HepG2 Assay for human Nuclear Respiratory Factor 1 (NRF1) Orphan Gene (AID 2282987); settings: HepG2 NRF1 cis-element reporter, Attagene multiplex; actives raise or lower the signal
Outline: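 Multiplexed cis-reporter assay, HepG2 cells, 24 h treatment. Total RNA → oligo(dT) RT → PCR with reporter-specific primers → 6-FAM primer extension → HpaI cut → CE. Bidirectional fit vs DMSO.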

[7] = ATG_NFI_CIS: Attagene CIS-FACTORIAL HepG2 Assay for human Nuclear Factor I (NFI) (AID 2282989); settings: HepG2 cis-regulatory reporter, NFI response element transcription; actives raise or lower the signal
Outline: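 Multiplexed cis-reporter system in human HepG2 cells reports native TF activity as reporter mRNA induction 24 h post-dose. Fragments labelled with 6-FAM, HpaI-digested and resolved by capillary electrophoresis; activity fitted both directions versus DMSO.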

[8] = biological target: Myc proto-oncogene protein (Homo sapiens) (UniProt P01106); test: ATG_Myc_CIS: Attagene CIS-FACTORIAL HepG2 Assay for human Myelocytomatosis (Myc) Proto-Oncogene Transcription Factor (AID 2282990); settings: HepG2, Attagene cis-reporter transcription factor activity; actives raise or lower the signal
Outline: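 DMSO-normalised, bidirectionally fitted reporter mRNA signal. HepG2 cells transfected with cis reporter constructs, treated 24 h; transcripts detected by RT-PCR, 6-FAM primer extension and CE.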

[9] = ATG_NRF2_ARE_CIS: Attagene CIS-FACTORIAL HepG2 Assay for human Nuclear Factor Erythroid 2 Related Factor 2 (NFR2) response to Antioxidant Response Elements (ARE) (AID 2282992); settings: HepG2 Attagene ARE/NRF2 reporter, transcription factor activity; actives raise or lower the signal
Outline: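 Endogenous transcription factor activity read out as reporter transcript levels (RT-PCR plus capillary electrophoresis, fluorescence) in transiently transfected HepG2 cells. Measured at 24 h after dosing; gain or loss of signal fitted versus DMSO.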

[10] = ATG_Oct_MLP_CIS: Attagene CIS-FACTORIAL HepG2 Assay for human Octamer-Binding Transcription Factor (Oct) (AID 2282993); settings: HepG2 Attagene cis-factorial Oct reporter, mRNA; actives raise or lower the signal
Outline: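 After 24 h compound exposure, transfected HepG2 cells were lysed for total RNA; reporter-specific cDNA was PCR-amplified, fluorescently labelled and sized by capillary electrophoresis. Bidirectional curve fitting used DMSO as baseline.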

[11] = biological target: Glucocorticoid receptor (Homo sapiens) (UniProt P04150); test: ATG_GR_TRANS: Attagene TRANS-FACTORIAL HepG2 Assay for human Glucocorticoid Receptor (GR) (AID 2282978; active = hit-call score of the fitted dose curve at least 0.9, where 1 is the maximum;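 note: activators score as hits since higher reporter transcript over DMSO is fitted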); settings: HepG2 Attagene TRANS GR reporter, mRNA transcription
Outline: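 Fluorescent capillary-electrophoresis quantitation of reporter mRNA is the readout, taken 24 h after dosing human HepG2 cells carrying transiently transfected GAL4-UAS reporter units activated by chimeric NR-GAL4 fusions; activity scored as induction over DMSO.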

[12] = ATG_M_06_TRANS: Attagene TRANS-FACTORIAL HepG2 Assay for M06 Transcription Factor (Internal Marker) (AID 2282983; active = hit-call score of the fitted dose curve at least 0.9, where 1 is the maximum); settings: HepG2 Attagene TRANS M06 internal marker reporter
Outline: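 Human liver HepG2 cells bearing transiently transfected chimeric NR-GAL4 reporter units were treated with chemicals for 24 h. Total RNA was reverse-transcribed, reporter sequences amplified and labelled, then quantified by capillary electrophoresis. Activity was fitted upward relative to DMSO.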

[13] = biological target: Nuclear receptor subfamily 4 group A member 2 (Homo sapiens) (UniProt P43354); test: ATG_NURR1_TRANS: Attagene TRANS-FACTORIAL HepG2 Assay for human Nuclear Receptor Related Protein 1 (NURR1) (AID 2282985; active = hit-call score of the fitted dose curve at least 0.9, where 1 is the maximum); settings: HepG2 Attagene TRANS reporter, mRNA readout
Outline: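 Chimeric NR-Gal4 fusion activity measured in HepG2 after 24 h treatment. Reporter transcripts detected by RT-PCR and capillary electrophoresis fluorescence; positive-direction curve fitting against DMSO.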

[14] = ATG_NF_kB_CIS: Attagene CIS-FACTORIAL HepG2 Assay for human Nuclear Factor Kappa B (NF-kB) (AID 2282991); settings: HepG2 Attagene cis-factorial NF-kB reporter mRNA; actives raise or lower the signal
Outline: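 Transient MRTU transfection of human HepG2 liver cells → 24 h chemical exposure → total RNA, oligo(dT) RT → PCR, 6-FAM primer extension, HpaI digest 2 h 37 C → CE fragment analysis. Bidirectional fitting, DMSO negative control.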

[15] = BSK_3C_TissueFactor: BioMAP Diversity Plus: 3C Assay for Tissue Factor Biomarker Activity (AID 2282997); settings: BioMAP 3C HUVEC, tissue factor biomarker readout; actives raise or lower the signal
Outline: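 Cells used were primary human umbilical vein endothelial cells. They were dosed with chemical, and after 24 h Tissue Factor was quantified by ELISA. Curves were fitted bidirectionally with DMSO as baseline.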

[16] = BSK_3C_uPAR: BioMAP Diversity Plus: 3C Assay for Urokinase-type plasminogen activator receptor (uPAR) Biomarker Activity (AID 2282998); settings: BioMAP 3C HUVEC, uPAR biomarker ELISA; actives raise or lower the signal
Outline: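 Values derive from bidirectional curve fitting relative to DMSO, which served as baseline of activity. uPAR was measured by ELISA in human umbilical vein endothelial primary cultures 24 h after compound addition.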

[17] = biological target: Bile acid receptor (Homo sapiens) (UniProt Q96RI1); test: ATG_FXR_TRANS: Attagene TRANS-FACTORIAL HepG2 Assay for Farnesoid X Receptor (FXR) (AID 2282979; active = hit-call score of the fitted dose curve at least 0.9, where 1 is the maximum;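 note: hits raise reporter mRNA above DMSO so AC50 marks FXR activation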); settings: HepG2 Attagene TRANS FXR-GAL4 reporter transcription
Outline: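 Chimeric FXR-GAL4 activity in transiently transfected human HepG2 liver cells is scored as induction of reporter mRNA after 24 h of dosing. Detection uses RT-PCR with fluorescent labelling and capillary electrophoresis, with DMSO serving as baseline.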

[18] = biological target: Cellular tumor antigen p53 (Homo sapiens) (UniProt P04637); test: ATG_p53_CIS: Attagene CIS-FACTORIAL HepG2 Assay for human p53 Transcription Factor (AID 2282994); settings: HepG2 p53 cis-element reporter, Attagene mRNA; actives raise or lower the signal
Outline: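 Endogenous p53 activity read in transiently transfected HepG2 from a cis-element-driven reporter transcript after 24 h exposure. RNA reverse-transcribed, PCR-amplified, fluorescently labelled and sized by capillary electrophoresis; gain or loss fitted against DMSO baseline.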

Measured: AC50

Chain of Oxysterols receptor LXR-alpha (Homo sapiens) (Q13133 whole entry, looked up): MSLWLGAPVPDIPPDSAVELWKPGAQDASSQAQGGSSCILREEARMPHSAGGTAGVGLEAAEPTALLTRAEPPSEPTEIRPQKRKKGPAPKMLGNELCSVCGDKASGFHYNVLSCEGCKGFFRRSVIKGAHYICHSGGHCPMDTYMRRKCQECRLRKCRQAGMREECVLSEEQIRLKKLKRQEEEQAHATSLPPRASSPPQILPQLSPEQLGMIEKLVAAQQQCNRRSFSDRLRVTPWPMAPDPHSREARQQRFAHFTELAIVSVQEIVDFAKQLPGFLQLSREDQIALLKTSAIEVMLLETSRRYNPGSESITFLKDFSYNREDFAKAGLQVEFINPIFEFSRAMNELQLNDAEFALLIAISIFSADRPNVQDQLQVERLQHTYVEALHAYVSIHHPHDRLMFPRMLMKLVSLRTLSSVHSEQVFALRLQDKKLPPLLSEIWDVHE
Chain of Cellular tumor antigen p53 (Homo sapiens) (P04637 whole entry, looked up): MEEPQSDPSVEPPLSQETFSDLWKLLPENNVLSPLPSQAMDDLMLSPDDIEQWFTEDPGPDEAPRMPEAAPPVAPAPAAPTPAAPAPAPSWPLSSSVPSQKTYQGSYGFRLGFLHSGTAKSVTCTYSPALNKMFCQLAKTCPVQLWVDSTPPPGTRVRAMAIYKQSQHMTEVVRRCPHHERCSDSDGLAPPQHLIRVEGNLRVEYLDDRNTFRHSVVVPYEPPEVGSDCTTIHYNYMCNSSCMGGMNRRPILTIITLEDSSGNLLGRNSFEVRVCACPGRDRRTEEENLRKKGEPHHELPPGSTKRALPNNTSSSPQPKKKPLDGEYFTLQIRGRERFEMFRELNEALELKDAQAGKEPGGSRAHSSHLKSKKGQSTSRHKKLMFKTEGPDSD
Chain of Bile acid receptor (Homo sapiens) (Q96RI1 whole entry, looked up, the tested form may be a part): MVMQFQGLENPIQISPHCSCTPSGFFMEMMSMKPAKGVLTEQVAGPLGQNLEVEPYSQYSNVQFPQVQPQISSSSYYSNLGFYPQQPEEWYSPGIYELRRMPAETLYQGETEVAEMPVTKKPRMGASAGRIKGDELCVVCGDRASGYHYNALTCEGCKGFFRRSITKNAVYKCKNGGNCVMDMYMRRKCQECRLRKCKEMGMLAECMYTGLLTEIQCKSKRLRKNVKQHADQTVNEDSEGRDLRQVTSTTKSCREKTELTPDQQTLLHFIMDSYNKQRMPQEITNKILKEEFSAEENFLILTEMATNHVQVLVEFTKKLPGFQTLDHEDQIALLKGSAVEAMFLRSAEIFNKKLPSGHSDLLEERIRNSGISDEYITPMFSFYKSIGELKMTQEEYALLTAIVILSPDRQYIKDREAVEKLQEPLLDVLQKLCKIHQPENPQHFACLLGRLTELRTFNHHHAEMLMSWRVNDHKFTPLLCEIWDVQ
Chain of Oxysterols receptor LXR-beta (Homo sapiens) (P55055 whole entry, looked up, the tested form may be a part): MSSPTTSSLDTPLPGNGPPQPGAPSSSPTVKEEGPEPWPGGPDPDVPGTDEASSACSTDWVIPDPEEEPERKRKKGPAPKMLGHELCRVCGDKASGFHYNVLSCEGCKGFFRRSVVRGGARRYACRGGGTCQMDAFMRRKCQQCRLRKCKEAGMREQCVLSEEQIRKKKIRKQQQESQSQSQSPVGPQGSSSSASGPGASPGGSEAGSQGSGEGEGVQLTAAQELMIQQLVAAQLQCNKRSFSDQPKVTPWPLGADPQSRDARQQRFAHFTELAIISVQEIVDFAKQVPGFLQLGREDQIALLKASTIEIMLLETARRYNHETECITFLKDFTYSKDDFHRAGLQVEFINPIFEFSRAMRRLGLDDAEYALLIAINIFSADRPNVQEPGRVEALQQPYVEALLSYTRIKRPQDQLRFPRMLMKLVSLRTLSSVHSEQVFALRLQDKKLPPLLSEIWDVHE
Chain of Myc proto-oncogene protein (Homo sapiens) (P01106 whole entry, looked up): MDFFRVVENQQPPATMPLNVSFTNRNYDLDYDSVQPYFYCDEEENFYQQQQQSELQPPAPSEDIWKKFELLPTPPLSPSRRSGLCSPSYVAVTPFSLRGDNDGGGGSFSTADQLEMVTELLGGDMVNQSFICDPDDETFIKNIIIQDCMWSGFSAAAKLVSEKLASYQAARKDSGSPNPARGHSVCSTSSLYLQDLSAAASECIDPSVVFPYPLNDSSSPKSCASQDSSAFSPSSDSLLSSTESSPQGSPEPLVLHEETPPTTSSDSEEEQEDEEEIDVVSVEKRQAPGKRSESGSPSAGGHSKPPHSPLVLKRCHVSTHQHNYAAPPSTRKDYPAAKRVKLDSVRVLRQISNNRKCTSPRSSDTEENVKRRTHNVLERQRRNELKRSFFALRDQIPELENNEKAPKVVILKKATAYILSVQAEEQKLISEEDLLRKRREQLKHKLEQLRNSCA
Chain of Glucocorticoid receptor (Homo sapiens) (P04150 whole entry, looked up, the tested form may be a part): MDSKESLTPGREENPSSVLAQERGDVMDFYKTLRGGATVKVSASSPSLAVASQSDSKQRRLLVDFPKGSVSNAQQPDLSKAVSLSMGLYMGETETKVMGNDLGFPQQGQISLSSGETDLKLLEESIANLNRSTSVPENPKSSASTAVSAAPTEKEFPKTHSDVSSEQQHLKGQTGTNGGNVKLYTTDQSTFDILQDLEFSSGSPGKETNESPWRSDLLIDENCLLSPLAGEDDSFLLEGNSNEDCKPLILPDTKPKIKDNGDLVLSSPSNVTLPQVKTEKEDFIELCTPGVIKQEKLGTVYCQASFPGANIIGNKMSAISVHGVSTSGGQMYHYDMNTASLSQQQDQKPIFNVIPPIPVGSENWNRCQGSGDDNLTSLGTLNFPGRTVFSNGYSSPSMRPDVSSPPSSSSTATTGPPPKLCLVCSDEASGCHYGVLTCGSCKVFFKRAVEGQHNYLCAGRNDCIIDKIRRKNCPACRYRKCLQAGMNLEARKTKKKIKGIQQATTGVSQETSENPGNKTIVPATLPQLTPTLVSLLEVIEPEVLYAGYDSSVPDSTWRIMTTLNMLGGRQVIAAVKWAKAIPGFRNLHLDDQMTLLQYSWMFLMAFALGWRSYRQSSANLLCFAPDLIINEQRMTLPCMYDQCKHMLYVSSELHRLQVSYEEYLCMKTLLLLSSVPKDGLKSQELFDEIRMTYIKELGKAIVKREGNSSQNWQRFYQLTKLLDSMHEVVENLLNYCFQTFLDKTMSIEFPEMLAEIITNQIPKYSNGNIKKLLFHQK
Chain of Nuclear receptor subfamily 4 group A member 2 (Homo sapiens) (P43354 whole entry, looked up, the tested form may be a part): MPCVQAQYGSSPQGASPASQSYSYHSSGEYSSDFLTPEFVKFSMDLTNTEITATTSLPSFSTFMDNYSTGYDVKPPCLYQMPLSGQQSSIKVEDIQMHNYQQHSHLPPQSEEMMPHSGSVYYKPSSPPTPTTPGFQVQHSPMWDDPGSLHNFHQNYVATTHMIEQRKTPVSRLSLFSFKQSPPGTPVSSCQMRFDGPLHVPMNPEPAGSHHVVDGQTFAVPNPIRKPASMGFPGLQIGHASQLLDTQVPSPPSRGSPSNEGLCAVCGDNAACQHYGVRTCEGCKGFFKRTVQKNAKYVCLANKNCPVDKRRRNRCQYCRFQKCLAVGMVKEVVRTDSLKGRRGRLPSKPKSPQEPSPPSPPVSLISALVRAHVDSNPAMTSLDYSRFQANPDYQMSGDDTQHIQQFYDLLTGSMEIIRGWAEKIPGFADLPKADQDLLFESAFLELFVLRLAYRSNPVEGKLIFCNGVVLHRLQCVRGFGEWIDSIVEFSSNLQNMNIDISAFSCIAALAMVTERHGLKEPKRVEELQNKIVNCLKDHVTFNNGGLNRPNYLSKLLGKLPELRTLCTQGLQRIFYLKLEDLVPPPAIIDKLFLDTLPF
Chain of Nuclear respiratory factor 1 (Homo sapiens) (Q16656 whole entry, looked up): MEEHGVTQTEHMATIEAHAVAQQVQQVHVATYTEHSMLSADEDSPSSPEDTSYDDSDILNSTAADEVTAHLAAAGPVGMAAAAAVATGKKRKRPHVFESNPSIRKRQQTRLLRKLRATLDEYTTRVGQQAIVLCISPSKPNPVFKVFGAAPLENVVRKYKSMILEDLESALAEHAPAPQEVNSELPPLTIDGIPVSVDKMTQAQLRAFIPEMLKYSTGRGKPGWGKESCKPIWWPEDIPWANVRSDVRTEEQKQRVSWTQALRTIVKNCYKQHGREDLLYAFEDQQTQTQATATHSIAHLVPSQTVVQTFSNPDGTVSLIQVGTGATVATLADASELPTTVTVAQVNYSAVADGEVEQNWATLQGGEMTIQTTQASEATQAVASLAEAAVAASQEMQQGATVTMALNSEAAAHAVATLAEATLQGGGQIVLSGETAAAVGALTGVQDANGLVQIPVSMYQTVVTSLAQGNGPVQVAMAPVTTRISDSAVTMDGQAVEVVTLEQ
Chain of Hepatocyte nuclear factor 4-alpha (Homo sapiens) (P41235 whole entry, looked up, the tested form may be a part): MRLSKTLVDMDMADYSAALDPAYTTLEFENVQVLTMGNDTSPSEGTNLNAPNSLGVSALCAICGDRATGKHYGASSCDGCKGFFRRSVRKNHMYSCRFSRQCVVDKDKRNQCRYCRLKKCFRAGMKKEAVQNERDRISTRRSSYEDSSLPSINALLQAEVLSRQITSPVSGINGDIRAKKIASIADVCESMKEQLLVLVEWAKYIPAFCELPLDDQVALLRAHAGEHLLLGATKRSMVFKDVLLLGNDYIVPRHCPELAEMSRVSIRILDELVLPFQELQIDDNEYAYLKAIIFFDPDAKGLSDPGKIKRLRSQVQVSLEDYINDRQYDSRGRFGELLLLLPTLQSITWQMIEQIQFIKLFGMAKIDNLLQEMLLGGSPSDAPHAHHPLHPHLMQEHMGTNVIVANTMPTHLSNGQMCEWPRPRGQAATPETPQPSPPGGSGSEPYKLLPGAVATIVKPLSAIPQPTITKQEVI

CCc1ccccc1N
inactive: [1] | [2] | [3] | [4] | [5] | [6] | [7] | [8] | [9] | [10]

C=C(C)C(=O)[O][Sn]([CH2]CCC)([CH2]CCC)[CH2]CCC
inactive: [12] | [5] | [6] | [7] | [8] | [14]
active: [11] 1.98 µM | [13] 0.00168 µM | [9] 0.26 µM | [10] 0.412 µM | [15] 0.148 µM | [16] 0.148 µM

O=[N+]([O-])c1ccc2c3c(cccc13)CC2
active: [9] 6.63 µM | [16] 20 µM
not listed: [1] | [2] | [7] | [11] | [12] | [13]
inactive: all other assays above

COP(=S)(OC)Oc1c(Cl)cc(C)cc1Cl
active: [9] 29.2 µM
not listed: [1] | [3] | [12] | [17]
inactive: all other assays above

CC(C)(C)c1cc(O)ccc1O
active: [9] 9.05 µM | [10] 129 µM
not listed: [1] | [2] | [3] | [13] | [17] | [18]
inactive: all other assays above

CC(=[OH+])/C=C(/C)[O-].CC(=[OH+])/C=C(/C)[O-].CC(=[OH+])/C=C(/C)[O-].[Fe]
not listed: [4] | [9] | [11] | [12] | [15] | [16]
inactive: all other assays above

CC(C)(c1ccc(OCC2CO2)cc1)c1ccc(OCC2CO2)cc1 (stereo not given)
inactive: [11] | [2] | [4] | [13] | [5] | [7] | [8] | [14]
active: [9] 8.41 µM | [10] 24.9 µM | [18] 56.2 µM

C=C(C)C#N
inactive: [17] | [1] | [3] | [4] | [5] | [7] | [8] | [9] | [10]

CCCCP(CCCC)CCCC
not listed: [4] | [6] | [11] | [12] | [13] | [15] | [16]
inactive: all other assays above

CCOC(=O)Nc1cccc(OC(=O)Nc2ccccc2)c1
active: [9] 17.2 µM
not listed: [4] | [11] | [12] | [13] | [15] | [16] | [17]
inactive: all other assays above

ClCc1cccnc1
active: [7] 60.8 µM | [10] 50.9 µM
not listed: [9] | [11] | [15] | [16]
inactive: all other assays above

CC(C)(c1ccccc1)c1ccc(O)c(C(C)(C)c2ccccc2)c1
active: [6] 6.39 µM | [7] 8.31 µM | [14] 8.81 µM | [9] 7.97 µM | [10] 1.76 µM | [15] 11.7 µM | [16] 9.74 µM
inactive: [17] | [1] | [12] | [13] | [5] | [8] | [18]

Oc1cccc2cccnc12
inactive: [17] | [1] | [2] | [12] | [5] | [6] | [7] | [8] | [10] | [15] | [16]
active: [9] 15.3 µM and 1.64 µM | [10] 167 µM

CCCCC(CC)CO[N+](=O)[O-] (stereo not given)
active: [9] 167 µM | [15] 28.6 µM
not listed: [1] | [2] | [3] | [6] | [14] | [17]
inactive: all other assays above

N#CN=C(N)N
not listed: [2] | [11] | [15] | [16]
inactive: all other assays above

C[C@@H](Oc1ccc(Cl)cc1Cl)C(=O)O
inactive: [11] | [12] | [13] | [5] | [8] | [14] | [10] | [18]

c1cc[c]([Hg][c]2ccccc2)cc1
active: [10] 19 µM
not listed: [1] | [3] | [7] | [9] | [11] | [15] | [16]
inactive: all other assays above

CCC(=O)c1ccccc1
not listed: [1] | [2] | [3] | [11] | [13] | [15] | [16]
inactive: all other assays above

Cc1ccc(N)cc1Cl
inactive: [1] | [2] | [12] | [5] | [7] | [8] | [14] | [9] | [10]
